# Data taken from paper PMC12136788.
# Residue numbers refer to the chain shown, from its start. Over roughly 24,000 sequences, “enrichment r” has its median near 0.99; the highest 2% begin near 3.7. The sample holds the highest values, similar sequences and a random draw of the others, so the mix is not that of the screen.
# T1: UNK ZnF1-3 (human, UniProt Q9C0B0 31-174)
# T1 sequence: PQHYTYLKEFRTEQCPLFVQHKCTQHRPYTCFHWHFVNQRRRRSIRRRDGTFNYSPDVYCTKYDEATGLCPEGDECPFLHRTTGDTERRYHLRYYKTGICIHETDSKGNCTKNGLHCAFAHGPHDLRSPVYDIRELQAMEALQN
# B1: chrX:102931482:102931483:-_ENSG00000123562_ENST00000441076|hu_hu|FALSE|FALSE (ssRNA)
# RNA: GGGAGUUCUACAGUCCGACGAUCAAUUGCAUCUACAUUUUUCUUGGCAGGGAGUUGAAACAGCUGCUUCUGCCUGGUAACUAAGUCCCAGUCCUCAACAAGCCAUGGUUUUAAUUCUUCAGGAAUCUUCACUUUAACCUCCAUCAACAGAGGAUUGAGCAUCA
# B2: chr4:131761308:131761309:-_ENSMUSG00000040025_ENSMUST00000102570|mus_mus|motif|central (ssRNA)
# RNA: GGGAGUUCUACAGUCCGACGAUCGCUGACUGUCCAUCAAUCAUGGCUCCACCUAAGGAGCUGGGUGCAUAAGCGUAAUUGCGGCGGUAUCCAGAGCUUUGAGUAGACUGUCCCUGAGAACUGUUAUUUCCCCAUGCUGAGAAGCAACAGAGGAUUGAGCAUCA
# B3: chr17:15081082:15081083:+_ENSMUSG00000050088_ENSMUST00000052691|mus_mus|motif|central (ssRNA)
# RNA: GGGAGUUCUACAGUCCGACGAUCUGCUCCAGCAUAUUCAAGGGAUCAGAAGAGAAUUUCAAGCACCAGUUUCAAAAUGCGGAUCAAUAUCGUCCAGAGAACUGAUUCCUCCUCUUGGGCUGCCUCUUCUGGAGCGUAAGCCUGCAACAGAGGAUUGAGCAUCA
# B4: chr14:14948730:14948731:-_ENSMUSG00000021737_ENSMUST00000022256|mus_mus|FALSE|FALSE (ssRNA)
# RNA: GGGAGUUCUACAGUCCGACGAUCAAAAACUGAAUAACGGCAUUCAUAGAGAGAAAACAGAUACUGCCGAACUGCUGGAAGACUGUGCAACACUUCAAGGAUCUCUGCCCCUUUAAUGACCUUUUCCCUGAGGUCCGGCCUUUCCAACAGAGGAUUGAGCAUCA
# B5: chr15:76909541:76909542:-_ENSMUSG00000033565_ENSMUST00000166610|perfect_dup|motif|central (ssRNA)
# RNA: GGGAGUUCUACAGUCCGACGAUCCAACAUGAUCAAUAAUUUAUACACAUGGAGAGUAAUACAAAAAAUAAUGAAUAAAAGCGGAAGAUCUAACUACUCAACCUUCACAAUUCCAGCUACUUGAUAAUAGGAGUAACCCAAUGACAACAGAGGAUUGAGCAUCA
# B6: chr18:2804189:2804190:+_ENSG00000101596_ENST00000320876|hu_hu|FALSE|FALSE (ssRNA)
# RNA: GGGAGUUCUACAGUCCGACGAUCCAAUGCCUUGGAUUUAAAACAUGACUCCUUCUUGAUACAAUGAAUUAUAAAAGCAAACUAGUUCCACAUAUUAAUUAUACGUUCAAGUCUAGUUCCUAAAAAGUCAUUUCUCUUUAACCUCAACAGAGGAUUGAGCAUCA
# B7: chr15:76909541:76909542:-_ENSMUSG00000033565_ENSMUST00000166610|perfect_dup|FALSE|FALSE (ssRNA)
# RNA: B5 RNA with G82U, G83A
# B8: chr2:47387792:47387793:-_ENSG00000143933_ENST00000272298|hu_hu|hu_hu_hu_mus_True|28_38 (ssRNA)
# RNA: GGGAGUUCUACAGUCCGACGAUCUAAGGACAAUGACAGUAAGAUAAGGGAAGAAAACAUGGAGGAAUGAAGUCCUAAUUACUAUACAUGCAUAUUUUUUUGACAGUAGGGAGAAACACCUUUUACAGAUAAGUUACAAACAAACAACAGAGGAUUGAGCAUCA
# Biological target: T1, UNK ZnF1-3
# Assay: nsRBNS (natural sequence RNA bind-n-seq); RBNS binding buffer (assumed for nsRBNS): 25 mM Tris pH 7.5, 150 mM KCl, 3 mM MgCl2, 0.01% Triton X-100, 500 ug/ml BSA, 20 U/ml SUPERase-In, 4 C; UNK is unkempt and MSI1 is Musashi-1; names of the RNAs are library labels; protein concentration not given here; high values mean tight binding
row,Binder,binding signal
1,B1,1.04 enrichment R
2,B2,1.17 enrichment R
3,B3,1.62 enrichment R
4,B4,1.41 enrichment R
5,B5,8.91 enrichment R
6,B6,1.05 enrichment R
7,B7,6.42 enrichment R
8,B8,1.79 enrichment R
